For assay [1], the system named is Zika virus NS2B-NS3 protease. As to the kind of experiment: Primary screen GU AMC qHTS for Zika virus inhibitors (AID 1347154).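 Note: 0% = no-inhibitor control and -100% = no-enzyme control; nearly all actives have a fitted effect of over 70% in size.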 An outline of the steps:
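Unlinked Zika NS2B hydrophilic domain/NS3 protease domain noncovalent complex (25 nM final) in 10 mM Tris-HCl pH 8.0, 0.01% Tween 20, with AMC peptide substrate. Fluorescence (ex 340, em 450 nm) change over 15 min, room temperature; percent inhibition fitted to 4-parameter Hill equation.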

The target of assay [2] is Nucleoprotein (Lymphocytic choriomeningitis virus (strain Armstrong)) (UniProt P09992). Briefly: qHTS for Inhibitors of the Functional Ribonucleoprotein Complex (vRNP) of Lymphocytic Choriomeningitis Arenaviruses (LCMV): LCMV Primary Screen - GLuc reporter signal (AID 1347086; calls by dose curve; note: % is set by controls: 0 for no effect and ±100 for the full control effect; nearly all actives have a fitted effect of over 70% in size). For orientation: Quantitative high-throughput screening tests each substance at several concentrations.
Sequence of Nucleoprotein (Lymphocytic choriomeningitis virus (strain Armstrong)) (P09992 whole entry, looked up): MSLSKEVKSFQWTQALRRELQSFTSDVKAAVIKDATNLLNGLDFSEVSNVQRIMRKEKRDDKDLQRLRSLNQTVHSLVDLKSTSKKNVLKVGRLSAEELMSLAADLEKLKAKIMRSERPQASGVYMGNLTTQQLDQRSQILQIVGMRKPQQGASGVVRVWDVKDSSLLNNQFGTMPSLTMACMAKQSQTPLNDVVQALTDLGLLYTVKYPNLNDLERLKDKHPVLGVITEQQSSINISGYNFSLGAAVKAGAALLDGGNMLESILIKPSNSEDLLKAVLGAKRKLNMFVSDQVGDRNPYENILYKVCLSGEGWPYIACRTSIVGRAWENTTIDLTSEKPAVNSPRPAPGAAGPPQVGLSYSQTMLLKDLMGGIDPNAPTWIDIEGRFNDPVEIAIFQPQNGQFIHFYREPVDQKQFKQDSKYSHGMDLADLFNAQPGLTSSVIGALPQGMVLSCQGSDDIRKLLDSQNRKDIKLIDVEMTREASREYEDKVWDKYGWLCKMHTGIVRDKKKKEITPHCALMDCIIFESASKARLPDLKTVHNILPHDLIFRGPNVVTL

Assay [3] can be described thus: Cytotoxicity counterscreen for inhibitors of SARS-CoV-2 cell entry (AID 1645845; calls by dose curve; note: nearly all actives have a fitted effect of over 50% in size). An outline of the steps: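 Expi293F/hACE2 cells seeded overnight; cpd pin-transferred in DMSO, 1 h preincubation, + media, 48 h 37 C 5% CO2; ATPLite 1step luminescence; normalized to cells and no cells.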
On the technique in general: A counterscreen serves to expose hits that act by an unwanted route or on another target.

Another assay has as its target Furin (Homo sapiens) (UniProt P09958). As to the kind of experiment: Furin counterscreen qHTS for Zika virus inhibitors (AID 1347149).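 Note: purified recombinant full-length human furin enzyme at 5 nM; fluorescence gain from furin cutting a BOC-RVRR-AMC peptide substrate over 15 min; top concentration of the series differs between compounds; plate controls were no-inhibitor control for no effect and no-enzyme control for full effect; nearly all actives have a fitted effect of over 70% in size.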 An outline of the steps: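 Fluorogenic cleavage of BOC-RVRR-AMC (2 microM final, Km ~15 µM) was monitored (ex 340, em 450 nm) at 37C after 15 min RT preincubation of 5 nM furin with compounds in HEPES pH 7.0 buffer with CaCl2 and Triton X-100. Percent inhibition was fitted to a 4-parameter Hill curve.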

Assay [4] concerns Zika virus NS2B-NS3 protease (unlinked). As to the kind of experiment: Optimization of GU AMC qHTS for Zika virus inhibitors: Unlinked NS2B-NS3 protease assay (AID 1347151).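 Note: 0% = no-inhibitor control and -100% = no-enzyme control; nearly all actives have a fitted effect of over 80% in size.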 An outline of the steps:
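In this qHTS, compounds acted on 25 nM unlinked Zika NS2B–NS3 in pH 8.0 Tris/Tween buffer. Cleavage of an AMC peptide ran 15 min at room temperature, to about 20% conversion.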

A short description of assay [5]: Vero cells viability qHTS for Zika virus inhibitors (AID 1347167). Note: % is set by controls: 0 for no effect and ±100 for the full control effect. The method in brief: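 Counter-screen for cytotoxicity of hits from NS2B-NS3 protease qHTS. Overnight-attached cells (2.5 x 10^5 cells/mL, DMEM/4% FBS) were dosed in titration, incubated 24 to 48 hours, then assayed by CellTiter Glo.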
A short description of assay [6]: Tertiary RLuc qRT-PCR qHTS assay for Zika virus inhibitors (AID 1347169). Note: nearly all actives have a fitted effect of over 55% in size. Note: potency is the fitted concentration of half-maximal effect. The method in brief:
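Inhibition of ZIKV-RLuc replication in Vero cells, read as Renilla luminescence 1-1.5 hrs after live-cell substrate addition, following 48-72 hrs infection at MOI 1-2 in presence of compound.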
For orientation: In qPCR the cycle at which signal appears reflects the starting amount.

Assay [7] has as its target Cytochrome P450 3A4 (Homo sapiens) (UniProt P08684). As to the kind of experiment: qHTS Assay for Inhibitors and Substrates of Cytochrome P450 3A4 (AID 884). Note: % is set by controls: 0 for no effect and ±100 for the full control effect; nearly all actives have a fitted effect of over 50% in size. The method in brief:
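20 nM human CYP3A4 with 25 uM Luciferin-PPXE (at KM) in 200 mM KPO4, preincubated 10 min with compound; NADPH regeneration started a 60 min RT reaction. Luciferin detected by luminescence, normalized to 57 uM ketoconazole as full inhibition.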

Assay [8] in a line: Confirmation and Secondary Assay for Modulators of Hemoglobin Beta Chain Splicing at IVS2 705 locus (AID 930).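 Note: HeLa cells stably expressing the EGFP-705 splicing reporter; GFP fluorescence per well restored by corrected splicing of the IVS2-705 intron in EGFP; % of control where 0% means no effect.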 The method in brief:
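Fluorescence gain (488 nm laser, 500-520 nm PMT) reflects restored correct splicing of a mutant IVS2-705 intron inside EGFP in stably transfected HeLa cells after 2-day compound treatment.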

Assay [9] in a line: qHTS Assay for Lipid Storage Modulators (AID 1519; calls by dose curve; for activity change, negative = inhibition: % is set by controls: 0 for no effect and ±100 for the full control effect). Particulars: Drosophila S3 cells, BODIPY lipid droplet/cell ratio, laser cytometry, cells loaded with oleic acid; for activity change, negative = inhibition: at 57.5 µM (top of the series). An outline of the steps: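 Cells seeded at 5,000 per well were treated with compounds over a concentration series and loaded with oleic acid (400 uM, as added). Lipid droplet fluorescence (488 nm excitation, 500-530 nm channel) was read by laser-scanning cytometry and normalized to 20 uM Triacsin C.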

Assay [10] is described as follows: Confirmatory screen GU Rhodamine qHTS for Zika virus inhibitors qHTS (AID 1347157). Note: potency is the fitted concentration of half-maximal effect; nearly all actives have a fitted effect of over 70% in size. The method in brief: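 Unlinked NS2B/NS3, 25 nM; Rhod110 peptide, 1.5 microM; compounds, up to 114 microM. Reaction run 15 min at RT in 10 mM Tris-HCl pH 8.0, 0.01% Tween 20; kinetic fluorescence change fitted with a 4-parameter Hill model.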
The nature of assay [11]: Confirmatory screen NINDS Rhodamine qHTS for Zika virus inhibitors (AID 1347161). Note: potency is the fitted concentration of half-maximal effect; nearly all actives have a fitted effect of over 60% in size. The method in brief: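 qHTS dose-response: 25 nM linked protease, pH 8.0 Tris/Tween buffer, cpd titration, 15 min RT preinc, 1.5 microM Rhod110 peptide, 15 min reaction (~15% conversion), Ex480/Em540; 4-parameter Hill fit.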
Assay [12] relates to Zika virus NS2B-NS3 protease (linked). Briefly: 384 well plate NINDS AMC confirmatory qHTS for Zika virus inhibitors (AID 1347163). Note: potency is the fitted concentration of half-maximal effect; nearly all actives have a fitted effect of over 50% in size. Conditions: Recombinant NS2B-NS3 protease, Ac-VKTGKR-AMC fluorescence. An outline of the steps:
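Linked protease 5/30/60 nM final; cpds up to 1 mM final, ~15 min preinc. Substrate Ac-VKTGKR-AMC 30 microM final. RT, dark, 25 min; FI ex 355/em 460; normalized to no-enzyme/no-inhibitor ctrls.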

Assay [13] has as its system Zika virus NS2B-NS3 protease (linked construct). Briefly: 384 well plate NINDS Rhodamine confirmatory qHTS for Zika virus inhibitors (AID 1347164). Note: potency is the fitted concentration of half-maximal effect; nearly all actives have a fitted effect of over 65% in size. The method in brief: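 Cleavage of Ac-LKRR-Rhodamine 110 (10 microM final) by linked protease (final 5, 30 or 60 nM) was followed as fluorescence at 485/538 nm after 25 min, room temperature, dark. Compounds preincubated ~15 min.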

Assay [14] concerns the target Glucocorticoid receptor (Homo sapiens) (UniProt P04150). As to the kind of experiment: GR-GFP Redistribution (AID 450;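 active = compounds whose dose series gives a full or clear partial fitted curve of increased nuclear translocation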; note: potency is the fitted concentration of half-maximal effect). Conditions: U2OS GR-GFP nuclear translocation, laser cytometry, 2 h.
Assay [15] concerns the target Mitogen-activated protein kinase 10 (Mus musculus) (UniProt Q61831). As to the kind of experiment: JNK3 AlphaScreen Assay (AID 530; active = well fitted curve in either direction with a large enough effect, not every such curve was filed as active;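 note: kinase came from lysate of stimulated human HepG2 cells; signal reports phosphorylation of biotinylated GST-cJun 1-79 at Ser73 with 10 µM ATP; % is set by controls: 0 for no effect and ±100 for the full control effect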). An outline of the steps:
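JNK3 came from HepG2 lysates pre-activated with IL-1beta and TNF-alpha and phosphorylated biotinylated GST-cJun (1-79) at 10 uM ATP, pH 7.6, room temperature. Compounds were titrated. AlphaScreen signal used anti-phospho-cJun (Ser73) antibody.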

Assay [16] has as its target Ubiquitin carboxyl-terminal hydrolase 1 (Homo sapiens) (UniProt O94782). As to the kind of experiment: Inhibitors of USP1/UAF1: Pilot qHTS (AID 504865).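 Note: rhodamine fluorescence freed from ubiquitin-rhodamine substrate followed over time; top concentration of the series differs between compounds; % is set by controls: 0 for no effect and ±100 for the full control effect; nearly all actives have a fitted effect of over 35% in size.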 The method in brief: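 Enzyme-free wells gave the negative control, while test wells held 1nM USP1/UAF1 preincubated with compound for 15 min at room temperature. Ub-Rho at 150nM final started the reaction, and fluorescence at 480/540 nm was recorded kinetically.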

The target of assay [17] is DNA dC->dU-editing enzyme APOBEC-3G (Homo sapiens) (UniProt Q9HC16). Briefly: qHTS for inhibitors of Vif-A3G interactions: Validation (AID 588379). Note: 0% is about no effect. The method in brief:
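HeLa cells stably expressing Vif and A3G-eYFP, 700 cells/well, incubated overnight at 37 deg C, then exposed to compound overnight at 37 deg C. Inhibition of Vif-mediated degradation read as increased yellow fluorescence (Ex 488/Em 500-530) by laser-scanning cytometry.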

A short description of assay [18]: Counterscreen qHTS for small molecule stabilizers of the endoplasmic reticulum resident proteome: GLuc-NoTag assay (AID 1508627).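 For activity change, negative = inhibition: SH-SY5Y cells given compound then 100 nM thapsigargin to empty ER calcium; 0% = thapsigargin alone and -100% = DMSO vehicle control.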 Note: potency is the fitted concentration of half-maximal effect. An outline of the steps:
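SH-SY5Y cells stably expressing constitutively secreted GLuc (no SERCaMP tag) were pre-incubated 5 h, treated with compound for 19 h, then 100 nM thapsigargin for 4 h at 37C; medium GLuc read by coelenterazine luminescence.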

The target in assay [19] is 3',5'-cyclic-AMP phosphodiesterase 4B (Homo sapiens) (UniProt Q07343). As to the kind of experiment: qHTS Assay for Inhibitors of PDE-IV (AID 607; active = well fitted activation curve with a large enough effect in the main read-out, with a control signal flat, not every such curve was filed as active; note: % of control where 0% means no effect). The method in brief:
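Cell-based read-out of cAMP via a modified cyclic nucleotide-gated channel and membrane potential dye (535/590 nm) in HEK293 cells expressing PDE4 endogenously. Compounds tested up to 22.9 uM final; 100 uM RO 20-1724 reference.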

In assay [20] the target is Glucocorticoid receptor (Homo sapiens) (UniProt P04150). Briefly: GR-EFC Redistribution (AID 451; calls by dose curve; note: potency is the fitted concentration of half-maximal effect). Conditions: CHO-K1 GR-EFC translocation, beta-gal luminescence, 2 h. An outline of the steps:
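CHO-K1 cells stably expressing nuclear-localized β-gal enzyme acceptor and GR fused C-terminally to the enzyme donor fragment; ligand-driven nuclear translocation restores β-gal by complementation. Compounds titrated up to 46 uM final, 2 h at 37 °C; luminescence read.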

The nature of assay [21]: Cell Viability qHTS for small molecule stabilizers of the endoplasmic reticulum resident proteome (AID 1508629).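 Note: human SH-SY5Y neuroblastoma cells carrying the GLuc-SERCaMP reporter; compound exposure about 46 h in total before the viability read; % is set by controls: 0 for no effect and ±100 for the full control effect.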 Particulars: cell viability counter-screen, 100 nM thapsigargin for final 4 h.
[22] abbreviates: measured here: cell count channel max response.
Setting [23] is: measured here: lipid channel max response.

Molecules are shown by their SMILES. Inconclusive results are not listed. Active and inactive are the calls of the source. Unless noted, calls come from the whole dose curve; as a rule, active = well fitted curve in the direction sought with a large enough effect; inconclusive = small, poorly fitted or top-dose-only effect, or another doubt; inactive = no such curve, though single readings can be large; an effect the other way counts as inactive or inconclusive. A value given as a limit tells only on which side of the number the result lay.

Sequence of Glucocorticoid receptor (Homo sapiens) (P04150 whole entry, looked up, the tested form may be a part): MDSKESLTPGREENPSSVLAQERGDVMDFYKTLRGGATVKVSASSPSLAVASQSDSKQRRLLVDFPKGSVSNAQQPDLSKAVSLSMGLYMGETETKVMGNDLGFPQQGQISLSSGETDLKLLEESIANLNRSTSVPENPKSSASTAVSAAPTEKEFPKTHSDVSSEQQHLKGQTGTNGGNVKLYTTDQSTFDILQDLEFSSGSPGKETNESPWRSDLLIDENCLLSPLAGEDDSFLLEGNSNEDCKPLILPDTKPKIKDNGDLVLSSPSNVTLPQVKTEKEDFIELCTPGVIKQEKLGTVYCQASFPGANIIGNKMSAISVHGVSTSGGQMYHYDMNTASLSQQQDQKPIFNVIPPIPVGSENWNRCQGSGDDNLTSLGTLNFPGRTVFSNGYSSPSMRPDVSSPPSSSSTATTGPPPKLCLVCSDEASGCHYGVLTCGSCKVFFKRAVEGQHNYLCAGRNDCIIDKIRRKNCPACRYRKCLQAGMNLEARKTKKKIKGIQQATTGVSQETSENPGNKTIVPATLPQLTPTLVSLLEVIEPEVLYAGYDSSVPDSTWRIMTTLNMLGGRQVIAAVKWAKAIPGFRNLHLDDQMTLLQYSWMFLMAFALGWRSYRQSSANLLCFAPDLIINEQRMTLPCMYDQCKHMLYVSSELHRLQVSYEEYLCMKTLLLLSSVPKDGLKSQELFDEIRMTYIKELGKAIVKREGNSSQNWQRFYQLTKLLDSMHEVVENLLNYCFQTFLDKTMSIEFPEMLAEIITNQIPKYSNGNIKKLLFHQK
Sequence of Furin (Homo sapiens) (P09958 whole entry, looked up): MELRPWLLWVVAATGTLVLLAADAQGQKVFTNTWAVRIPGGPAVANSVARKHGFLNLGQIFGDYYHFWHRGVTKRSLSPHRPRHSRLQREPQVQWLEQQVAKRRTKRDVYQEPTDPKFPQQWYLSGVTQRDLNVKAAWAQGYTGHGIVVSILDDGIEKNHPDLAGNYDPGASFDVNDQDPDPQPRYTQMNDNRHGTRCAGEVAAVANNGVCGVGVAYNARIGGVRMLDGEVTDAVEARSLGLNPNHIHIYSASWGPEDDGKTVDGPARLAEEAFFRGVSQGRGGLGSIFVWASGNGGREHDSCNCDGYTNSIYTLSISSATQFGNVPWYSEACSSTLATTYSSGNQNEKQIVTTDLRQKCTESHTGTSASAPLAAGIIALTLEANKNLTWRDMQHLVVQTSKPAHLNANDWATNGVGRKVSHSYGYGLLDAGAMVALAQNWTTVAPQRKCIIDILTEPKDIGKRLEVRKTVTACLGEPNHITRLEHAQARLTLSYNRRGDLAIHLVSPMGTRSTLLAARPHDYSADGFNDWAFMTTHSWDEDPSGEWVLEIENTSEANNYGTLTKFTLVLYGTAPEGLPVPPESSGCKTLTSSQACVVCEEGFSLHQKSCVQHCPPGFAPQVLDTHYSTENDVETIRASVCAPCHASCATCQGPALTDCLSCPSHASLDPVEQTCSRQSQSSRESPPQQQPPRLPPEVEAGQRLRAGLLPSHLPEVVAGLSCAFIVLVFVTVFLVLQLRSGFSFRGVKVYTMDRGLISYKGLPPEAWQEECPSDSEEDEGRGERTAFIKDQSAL
Sequence of DNA dC->dU-editing enzyme APOBEC-3G (Homo sapiens) (Q9HC16 whole entry, looked up): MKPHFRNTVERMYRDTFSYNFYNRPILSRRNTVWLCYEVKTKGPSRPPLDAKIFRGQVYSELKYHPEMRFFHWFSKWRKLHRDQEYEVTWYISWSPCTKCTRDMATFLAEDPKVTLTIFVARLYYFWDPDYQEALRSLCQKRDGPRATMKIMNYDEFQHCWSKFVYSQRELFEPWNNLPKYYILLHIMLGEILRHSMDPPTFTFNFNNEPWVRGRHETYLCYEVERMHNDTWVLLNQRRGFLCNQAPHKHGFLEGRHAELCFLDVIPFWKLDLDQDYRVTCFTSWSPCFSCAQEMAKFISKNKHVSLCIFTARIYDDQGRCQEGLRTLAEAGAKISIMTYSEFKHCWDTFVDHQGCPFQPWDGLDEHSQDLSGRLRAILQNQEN
Sequence of 3',5'-cyclic-AMP phosphodiesterase 4B (Homo sapiens) (Q07343 whole entry, looked up): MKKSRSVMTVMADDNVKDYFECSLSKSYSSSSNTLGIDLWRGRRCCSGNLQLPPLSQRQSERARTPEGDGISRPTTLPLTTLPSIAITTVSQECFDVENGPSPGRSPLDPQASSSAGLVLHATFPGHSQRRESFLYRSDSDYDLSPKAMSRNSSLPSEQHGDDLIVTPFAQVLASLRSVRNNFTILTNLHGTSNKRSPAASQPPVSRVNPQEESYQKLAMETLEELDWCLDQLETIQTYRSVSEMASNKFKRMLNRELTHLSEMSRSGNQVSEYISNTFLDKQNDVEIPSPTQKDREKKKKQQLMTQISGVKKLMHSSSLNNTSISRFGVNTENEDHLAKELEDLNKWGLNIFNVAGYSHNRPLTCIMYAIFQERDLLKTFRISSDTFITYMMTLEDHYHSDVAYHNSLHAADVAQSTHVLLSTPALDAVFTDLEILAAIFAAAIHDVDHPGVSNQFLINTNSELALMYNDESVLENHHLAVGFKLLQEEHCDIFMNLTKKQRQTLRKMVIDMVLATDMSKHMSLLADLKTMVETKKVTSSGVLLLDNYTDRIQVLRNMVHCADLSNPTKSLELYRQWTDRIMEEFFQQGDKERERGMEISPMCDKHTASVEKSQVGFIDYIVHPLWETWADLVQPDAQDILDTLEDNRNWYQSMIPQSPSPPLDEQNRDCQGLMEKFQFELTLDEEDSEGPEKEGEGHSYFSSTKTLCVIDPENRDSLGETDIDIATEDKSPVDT
Sequence of Cytochrome P450 3A4 (Homo sapiens) (P08684 whole entry, looked up): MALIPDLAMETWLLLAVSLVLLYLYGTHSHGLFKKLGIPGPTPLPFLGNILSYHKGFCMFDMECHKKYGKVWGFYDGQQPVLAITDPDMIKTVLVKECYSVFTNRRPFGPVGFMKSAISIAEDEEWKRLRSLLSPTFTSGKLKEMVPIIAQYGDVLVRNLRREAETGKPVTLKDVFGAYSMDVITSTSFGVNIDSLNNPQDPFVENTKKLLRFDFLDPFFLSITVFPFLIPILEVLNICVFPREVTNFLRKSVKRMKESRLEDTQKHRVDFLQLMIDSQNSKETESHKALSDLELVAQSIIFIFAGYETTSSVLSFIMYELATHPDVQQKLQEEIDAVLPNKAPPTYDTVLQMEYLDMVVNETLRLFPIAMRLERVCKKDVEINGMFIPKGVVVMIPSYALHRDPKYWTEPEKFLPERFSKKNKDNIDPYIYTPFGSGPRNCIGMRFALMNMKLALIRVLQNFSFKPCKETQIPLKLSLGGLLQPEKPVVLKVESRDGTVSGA
Sequence of Ubiquitin carboxyl-terminal hydrolase 1 (Homo sapiens) (O94782 whole entry, looked up): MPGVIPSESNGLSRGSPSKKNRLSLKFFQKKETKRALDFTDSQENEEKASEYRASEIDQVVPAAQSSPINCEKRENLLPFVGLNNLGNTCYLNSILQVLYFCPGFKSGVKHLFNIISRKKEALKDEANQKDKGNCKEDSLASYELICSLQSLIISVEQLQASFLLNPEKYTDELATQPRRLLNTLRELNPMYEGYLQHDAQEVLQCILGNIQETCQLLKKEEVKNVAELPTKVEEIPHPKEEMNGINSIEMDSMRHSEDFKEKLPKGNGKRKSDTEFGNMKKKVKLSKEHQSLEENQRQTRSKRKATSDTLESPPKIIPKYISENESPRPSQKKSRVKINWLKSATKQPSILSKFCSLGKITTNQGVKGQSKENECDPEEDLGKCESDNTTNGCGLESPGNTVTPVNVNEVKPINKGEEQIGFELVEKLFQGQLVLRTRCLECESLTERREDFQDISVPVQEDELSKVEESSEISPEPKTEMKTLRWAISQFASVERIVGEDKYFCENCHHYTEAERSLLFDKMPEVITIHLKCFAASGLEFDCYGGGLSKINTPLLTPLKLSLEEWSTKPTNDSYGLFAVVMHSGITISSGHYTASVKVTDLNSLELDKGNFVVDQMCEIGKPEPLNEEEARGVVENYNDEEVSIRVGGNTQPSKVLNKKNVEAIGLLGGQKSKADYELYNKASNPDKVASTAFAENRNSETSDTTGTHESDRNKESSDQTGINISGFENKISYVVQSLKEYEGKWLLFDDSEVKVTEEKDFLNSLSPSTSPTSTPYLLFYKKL

In the case of `CCCCCOc1c(OC)ccc2cc(C(=O)NCc3ccc4c(c3)OCO4)c(=O)[nH]c12`, the Potency result in assay [1] was “inactive”.
As to `COc1ccc(Cn2ccc3ccc(C(=O)NO)cc32)cc1`, the Potency result in [2] and in assay [3] was “inactive” throughout.
With `O=C1CC2OCC=C3CN4CCC56c7ccccc7N1C5C2C3CC46` (stereo not given), in assay [1], the Potency result is “inactive”.
Regarding `CC1OC(O[C@H]2C[C@@H](O)[C@]3(CO)[C@H]4[C@H](O)C[C@]5(C)[C@@H](C6=CC(=O)OC6)CC[C@]5(O)[C@@H]4CC[C@]3(O)C2)C(O)C(O)C1O` (stereo not given in full), the Potency result (with Furin (Homo sapiens); in assay [5]) was “inactive” each time. In addition, the call in assay [4] was inactive. For the same compound, the Potency in [6] is 0.147 µM (active).
Take `CCN(CC)CCOc1ccc(C(=C(Cl)c2ccccc2)c2ccccc2)cc1`: the Potency result in assay [2] was “inactive”.
For the compound `CCCCCCC(C)(C)c1cc(OC)c2c(c1)OC(C)(C)[C@@H]1CC=C(C)C[C@@H]21`, the Potency entry in assay [1] was “inactive”.
On to `C[C@H](NC(=O)[C@@H](N)Cc1ccc(O)cc1)C(=O)NCC(=O)N(C)[C@@H](Cc1ccccc1)C(=O)N[C@H](CO)CCS(C)=O` (stereo not given in full), for which the activity change, negative = inhibition in assay [1] was 4.8% [at 6.83 µM] (inactive).
As to `O=c1c(O)c(-c2ccc(O)c(O)c2)oc2c(O)c(O)cc(O)c12`, the Potency entry (in assay [7]; with Furin (Homo sapiens)) was “inactive” each time. Moreover, the compound was classed as inactive in assay [8]. Also, the values for the activity change, negative = inhibition in assay [9] and in assay [6] were 10.8% (inactive) and 35.9% [at 5.25 µM] (inactive), respectively. The max response in [9] (setting [22]) is -1.92%; in [9] (setting [23]) it was 12.9%. Besides, the Potency in assay [10] is 22.4 µM (active); in [11] it was 11.2 µM (active); in assay [12], 158 µM (active); in assay [13], 100 µM (active).
Turning to `C[C@H]1O[C@@H](O[C@H]2[C@@H](O)C[C@@H](O[C@H]3[C@@H](O)C[C@H](O[C@H]4CC[C@@]5(C)[C@H](CC[C@@H]6[C@@H]5CC[C@]5(C)[C@@H](C7=CC(=O)OC7)CC[C@]65O)C4)O[C@@H]3C)O[C@@H]2C)C[C@H](O)[C@@H]1O`, the Potency entry (with Furin (Homo sapiens); in assay [5]) was “inactive” in each case. For the same compound, the compound was classed as inactive in [4]. The Potency in [6] was 0.0537 µM (active).
Take `NC(=O)[C@H](Cc1ccccc1)NC(=O)[C@H](Cc1c[nH]c2ccccc12)NC(=O)[C@@H]1CCCN1C(=O)[C@@H](N)Cc1ccc(O)cc1`: the activity change, negative = inhibition in assay [1] was 11.2% [at 6.83 µM] (inactive).
As to `Oc1ccc2c3c1O[C@H]1c4c(c5ccccc5n4Cc4ccccc4)C[C@@]4(O)C(C2)N(CC2CC2)CC[C@]314`, the Potency result in assay [1] was “inactive”.
Consider `CN1CC[C@@H]2CN3CCc4cccc(c43)[C@H]2C1`, for which the Potency in assay [14] was > 46 µM (inactive). For the same compound, in assay [15], the outcome was inactive. Besides, the Potency entry in assay [16], in assay [17], in assay [1] and in assay [18] was “inactive” throughout.
On to `CN1C(=O)COc2c(C(=O)N[C@@H]3CN4CCC3CC4)cc(Cl)cc21`, for which the compound was classed as inactive in [15]. Further, the Potency entry in assay [19], in assay [16], in [17], in [1] and in [18] was “inactive” in each case. Further, the activity change, negative = inhibition in assay [9] is 3.71% (inactive). In addition, the values for the max response in assay [9] (setting [22]) and in assay [9] (setting [23]) were 5.55% and 11.3%, respectively.
On to `Cl.Cl.Cl.Cl.Cl.Cl.N.N.N.N.NNNNN.NNNNN.O.O.[Ru].[Ru].[Ru]`, for which the Potency in assay [14] is > 46 µM (inactive); in assay [20], > 46 µM (inactive); in assay [18] it was 12.6 µM (active). Further, the call in assay [15] was inactive. Moreover, the Potency entry in [19], in [17] and in [1] was “inactive” in each case. For the same compound, the activity change, negative = inhibition in assay [9] was -5.89% (inactive). Besides, the results for the max response in assay [9] (setting [22]), in assay [9] (setting [23]) and in [21] were -27.5%, -31.1% and 7.14% (inactive), respectively.
`Cn1c2c(c3ccccc31)CCNCC2`: the Potency entry in assay [7], in [1] and in assay [18] was “inactive” in each case. Further, the max response in [21] was 24.2% (inactive).
As to `c1ccc2sc(C3(N4CCCC4)CCCCC3)cc2c1`, the Potency entry in assay [1] and in assay [18] was “inactive” throughout.

Values taken from PubChem BioAssay (NCATS).
